From PubChem BioAssay (EPA / NIEHS) come the findings set out here.

SMILES strings stand for the structures. Inconclusive results are not listed. The source made the active and inactive calls. The calls were made as follows, unless noted: active = hit-call score of the fitted dose curve at least 0.9, where 1 is the maximum; inconclusive = response in the unintended direction; inactive = score below 0.9.

Assay [1] concerns the target Voltage-gated inwardly rectifying potassium channel KCNH2 (Homo sapiens) (UniProt Q12809). Put plainly: NVS_IC_hKhERGCh: NovaScreen (NVS) Ion Channel Assay for human Potassium Channel ERG (KhERGCh) (AID 2283333). The essentials: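 Cell-free radioligand competition binding on hERG protein extracted from CHO cells, read by filter-based scintillation counting 0.75 h after dosing. Primary screen at 25 uM in duplicate, actives followed in concentration series. Signal loss fitted versus DMSO.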

For assay [2], the target named is Estrogen receptor (Homo sapiens) (UniProt P03372). Nature of the assay: OT_ER_ERaERa_1440: Odyssey Thera (OT) 24-hour HEK293T Protein-Complementation Assay for Estrogen Receptor-alpha/-alpha Homodimer (AID 2283349).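 Also: hits raise fluorescence above DMSO for agonists and antagonists alike.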 The essentials: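 HEK293T cells stably expressing the human ER alpha ligand-binding domain (aa 310-547) as a homodimer PCA were dosed for 24 hours. Fluorescence intensity was read by laser scanning cytometry, and gain of signal was fitted relative to DMSO vehicle.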

The target is the same in assay [3]. Put plainly: OT_ER_ERaERa_0480: Odyssey Thera (OT) 8-hour HEK293T Protein-Complementation Assay for Estrogen Receptor-alpha/-alpha Homodimer (AID 2283351).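 Also: rise in fluorescence from reassembled reporter fragments on ERα LBD homodimer in nucleus or whole cell.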 The essentials: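 Binding reporter in which dimerisation of ERα LBD (aa 310-547) fusions reconstitutes a fluorescent reporter in HEK293T cells. Compounds incubated 8 h; mean fluorescence intensity increase versus DMSO scored.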

In assay [4] the target is Estrogen receptor (Homo sapiens) + Estrogen receptor beta (Homo sapiens) (UniProt P03372+Q92731). Put plainly: OT_ER_ERaERb_0480: Odyssey Thera (OT) 8-hour HEK293T Protein-Complementation Assay for Estrogen Receptor-alpha/-beta Heterodimer (AID 2283352). The essentials:
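Fluorescence intensity readout from a protein-fragment complementation reporter in HEK293T; ER-alpha/ER-beta LBD heterodimer. Dosing 8 h. Gain-of-signal fit relative to DMSO negative control; laser scanning cytometry of whole-well cell population.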

Assay [5] has as its target rat Peripheral-type Benzodiazepine Receptor (PBR), Tspo (gene 24230) (UniProt P16257). Put plainly: NVS_MP_rPBR: NovaScreen (NVS) Membrane Protein Assay for rat Peripheral-type Benzodiazepine Receptor (PBR) (AID 2283335). The essentials:
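Radioligand displacement, rat kidney membrane prep, 1 h exposure, filter-based scintillation read; DMSO baseline, loss-of-signal scored. Primary screen at 25 uM in duplicate, actives followed up in concentration series.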

Another assay deals with NCBI gene 100848466. Put plainly: NVS_NR_bPR: NovaScreen (NVS) Nuclear Receptor Binding Assay for bovine Progextron Receptor (PR) (AID 2283343).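 As to AC50: actives lower bound radioligand signal below DMSO meaning displacement of the label.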 In short, it runs like this:
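Bovine uterine membrane preparation; radioligand displacement read by scintillation counting 18 h after dosing. Primary screen single concentration, 25 uM, in duplicate; actives followed up in concentration series. Signal loss versus DMSO baseline.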

Assay [6] concerns the target human Androgen Receptor (AR), AR (gene 367) (UniProt P10275). Nature of the assay: NVS_NR_hAR: NovaScreen (NVS) Nuclear Receptor Binding Assay for human Androgen Receptor (AR) (AID 2283332). The essentials:
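LnCAP cell-free extract; radioligand displacement read by scintillation counting after 20 h. Primary screen single concentration 25 uM in duplicate, actives then run as concentration series; loss-of-signal fitted relative to DMSO baseline.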

The nature of assay [7]: NVS_IC_rCaBTZCHL: NovaScreen (NVS) Ion Channel Assay for Calcium Channel, Type L, Benzothiazepine Site (CaBTZCHL) (AID 2283337). In short, it runs like this: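 Competitive displacement of a site-specific radioligand from rat cortex membranes, measured as signal loss against DMSO baseline by filter radiodetection after 1.5 h. Single-point 25 uM primary screen.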
Assay [8] has as its system guinea pig Histamine Receptor (H2), gene 100729734. Put plainly: NVS_GPCR_gH2: NovaScreen (NVS) G Protein-Coupled Receptor Assay for guinea pig Histamine Receptor (H2) (AID 2283342). The essentials: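 Radioligand displacement on guinea pig striatal membranes, 1 h after dosing, filter-based scintillation counting; loss of signal versus DMSO. Single-point screen at 25 uM in duplicate, then concentration-response up to 50 uM.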

Assay [9] deals with chimpanzee Androgen Receptor (AR), AR (gene 747460) (UniProt O97775). Put plainly: NVS_NR_cAR: NovaScreen (NVS) Nuclear Receptor Binding Assay for chimpanzee Androgen Receptor (AR) (AID 2283346).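 Also: a loss of bound radioligand signal versus DMSO counts as binding.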 The essentials: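 Radioligand binding to chimpanzee AR expressed in Sf9/Sf21 cells, cell-free, measured 72 h after dosing by lysate-based scintillation counting. Loss of signal vs DMSO; initial duplicate screen at 25 uM, actives retested in concentration series.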

For assay [10], the target named is Bile acid receptor (Homo sapiens) (UniProt Q96RI1). Put plainly: NVS_NR_hFXR_Antagonist: NovaScreen (NVS) Nuclear Receptor Binding Assay for human Farnesoid X Receptor Antagonism (FXR) (AID 2283350). In short, it runs like this: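 Cell-free TR-FRET ligand-binding read-out on human FXR (NR1H4) in antagonist mode, measured 1 h after dosing. Primary screen in duplicate at 25 uM, actives retested in concentration series; signal loss scored versus DMSO.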

Assay [11] has as its target Androgen Receptor/SRC-1 Co-activator, AR (gene 367) (UniProt P10275). Nature of the assay: OT_AR_ARSRC1_0960: Odyssey Thera (OT) 16-hour HEK293T Protein-Complementation Assay for Androgen Receptor/SRC-1 Co-activator (AID 2283353).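 Also: actives raise the signal above DMSO so potency reflects increased AR and SRC-1 complex.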 The essentials: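 Interaction of AR with SRC-1 was followed by YFP fragment complementation in HEK293T cells after 16 h of dosing. Gain of nuclear-over-cytoplasmic 488 nm fluorescence against DMSO controls defined activity.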

Assay [12] has the same target. Put plainly: OT_AR_ARSRC1_0480: Odyssey Thera (OT) 8-hour HEK293T Protein-Complementation Assay for Androgen Receptor/SRC-1 Co-activator (AID 2283354).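 Also: hits raise the complementation signal above DMSO so AC50 marks enhancers.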 In short, it runs like this:
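HEK293T cells stably expressing AR and SRC-1 fused to Venus YFP fragments, imaged 8 h after dosing. Complementation fluorescence scored as nuclear/cytoplasmic ratio at 488 nm in at least 400 cells per image; gain fitted versus DMSO.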

The target of assay [13] is Glutamate receptor ionotropic, kainate 1 (Rattus norvegicus) (UniProt P22756). Nature of the assay: NVS_IC_rKAR: NovaScreen (NVS) Ion Channel Assay for rat Kainic Acid Receptors (KAR) (AID 2283334; active = hit-call score of the fitted dose curve at least 0.9, where 1 is the maximum; inactive = score below 0.9). The essentials:
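Radioligand displacement binding using rat forebrain membranes, 1 h incubation, filter-based scintillation counting. Screened in duplicate at 25 uM, with actives retested in concentration-response up to 50 uM; fitted against DMSO.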

Chain of chimpanzee Androgen Receptor (AR), AR (gene 747460) (O97775 whole entry, looked up): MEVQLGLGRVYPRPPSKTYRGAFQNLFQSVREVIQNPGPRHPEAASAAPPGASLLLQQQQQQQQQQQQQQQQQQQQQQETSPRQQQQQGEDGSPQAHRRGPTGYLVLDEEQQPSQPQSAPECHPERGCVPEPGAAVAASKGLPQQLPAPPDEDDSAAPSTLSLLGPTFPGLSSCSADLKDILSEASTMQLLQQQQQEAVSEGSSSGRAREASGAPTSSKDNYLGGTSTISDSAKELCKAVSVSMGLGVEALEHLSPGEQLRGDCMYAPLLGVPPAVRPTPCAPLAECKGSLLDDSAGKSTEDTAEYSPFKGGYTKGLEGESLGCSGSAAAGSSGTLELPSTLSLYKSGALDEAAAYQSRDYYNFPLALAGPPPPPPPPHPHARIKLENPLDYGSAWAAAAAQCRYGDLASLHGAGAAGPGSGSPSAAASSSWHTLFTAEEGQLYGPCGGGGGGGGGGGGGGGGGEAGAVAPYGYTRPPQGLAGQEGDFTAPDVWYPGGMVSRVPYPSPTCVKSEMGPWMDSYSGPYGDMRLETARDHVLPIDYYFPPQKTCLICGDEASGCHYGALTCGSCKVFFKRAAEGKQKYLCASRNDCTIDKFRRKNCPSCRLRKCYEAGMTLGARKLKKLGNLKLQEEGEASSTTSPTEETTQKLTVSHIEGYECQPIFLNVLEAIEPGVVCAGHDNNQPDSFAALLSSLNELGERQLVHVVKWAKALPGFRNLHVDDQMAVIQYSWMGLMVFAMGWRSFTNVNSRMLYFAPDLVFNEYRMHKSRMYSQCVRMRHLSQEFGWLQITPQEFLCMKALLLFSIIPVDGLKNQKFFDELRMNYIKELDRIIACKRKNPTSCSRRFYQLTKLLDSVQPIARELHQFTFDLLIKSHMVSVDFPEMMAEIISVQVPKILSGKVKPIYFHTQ
Chain of Androgen Receptor/SRC-1 Co-activator, AR (gene 367) (P10275 whole entry, looked up, the tested form may be a part): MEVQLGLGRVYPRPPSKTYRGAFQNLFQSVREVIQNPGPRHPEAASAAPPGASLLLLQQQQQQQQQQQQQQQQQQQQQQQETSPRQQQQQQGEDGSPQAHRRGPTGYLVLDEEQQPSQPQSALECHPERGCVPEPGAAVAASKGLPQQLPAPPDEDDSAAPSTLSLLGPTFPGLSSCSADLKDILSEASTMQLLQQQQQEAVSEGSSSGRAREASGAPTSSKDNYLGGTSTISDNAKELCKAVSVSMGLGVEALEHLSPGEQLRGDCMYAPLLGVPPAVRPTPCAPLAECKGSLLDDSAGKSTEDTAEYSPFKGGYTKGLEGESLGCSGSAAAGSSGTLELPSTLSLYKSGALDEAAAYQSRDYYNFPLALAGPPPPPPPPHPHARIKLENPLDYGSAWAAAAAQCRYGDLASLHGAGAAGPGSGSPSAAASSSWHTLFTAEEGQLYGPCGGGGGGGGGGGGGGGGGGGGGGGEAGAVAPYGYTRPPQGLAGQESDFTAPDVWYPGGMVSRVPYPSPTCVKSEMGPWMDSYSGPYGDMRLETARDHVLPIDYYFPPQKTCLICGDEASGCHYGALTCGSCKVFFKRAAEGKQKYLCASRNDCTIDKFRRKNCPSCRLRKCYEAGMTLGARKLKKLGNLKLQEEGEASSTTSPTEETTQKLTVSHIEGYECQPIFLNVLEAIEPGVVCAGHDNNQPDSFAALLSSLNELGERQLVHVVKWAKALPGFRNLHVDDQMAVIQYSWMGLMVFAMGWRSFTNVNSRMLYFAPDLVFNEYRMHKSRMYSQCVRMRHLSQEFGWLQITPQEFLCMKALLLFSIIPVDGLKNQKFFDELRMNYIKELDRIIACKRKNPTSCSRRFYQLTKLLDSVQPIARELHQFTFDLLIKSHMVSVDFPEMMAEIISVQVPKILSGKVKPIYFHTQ
Chain of rat Peripheral-type Benzodiazepine Receptor (PBR), Tspo (gene 24230) (P16257 whole entry, looked up): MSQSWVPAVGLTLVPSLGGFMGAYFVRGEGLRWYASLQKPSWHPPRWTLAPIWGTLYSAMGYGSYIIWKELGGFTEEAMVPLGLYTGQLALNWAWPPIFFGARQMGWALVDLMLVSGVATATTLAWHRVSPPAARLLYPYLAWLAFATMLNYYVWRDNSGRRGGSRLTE
Chain of human Androgen Receptor (AR), AR (gene 367) (P10275 whole entry, looked up): as the sequence (P10275 whole entry, looked up, the tested form may be a part) above
Chain of Voltage-gated inwardly rectifying potassium channel KCNH2 (Homo sapiens) (Q12809 whole entry, looked up): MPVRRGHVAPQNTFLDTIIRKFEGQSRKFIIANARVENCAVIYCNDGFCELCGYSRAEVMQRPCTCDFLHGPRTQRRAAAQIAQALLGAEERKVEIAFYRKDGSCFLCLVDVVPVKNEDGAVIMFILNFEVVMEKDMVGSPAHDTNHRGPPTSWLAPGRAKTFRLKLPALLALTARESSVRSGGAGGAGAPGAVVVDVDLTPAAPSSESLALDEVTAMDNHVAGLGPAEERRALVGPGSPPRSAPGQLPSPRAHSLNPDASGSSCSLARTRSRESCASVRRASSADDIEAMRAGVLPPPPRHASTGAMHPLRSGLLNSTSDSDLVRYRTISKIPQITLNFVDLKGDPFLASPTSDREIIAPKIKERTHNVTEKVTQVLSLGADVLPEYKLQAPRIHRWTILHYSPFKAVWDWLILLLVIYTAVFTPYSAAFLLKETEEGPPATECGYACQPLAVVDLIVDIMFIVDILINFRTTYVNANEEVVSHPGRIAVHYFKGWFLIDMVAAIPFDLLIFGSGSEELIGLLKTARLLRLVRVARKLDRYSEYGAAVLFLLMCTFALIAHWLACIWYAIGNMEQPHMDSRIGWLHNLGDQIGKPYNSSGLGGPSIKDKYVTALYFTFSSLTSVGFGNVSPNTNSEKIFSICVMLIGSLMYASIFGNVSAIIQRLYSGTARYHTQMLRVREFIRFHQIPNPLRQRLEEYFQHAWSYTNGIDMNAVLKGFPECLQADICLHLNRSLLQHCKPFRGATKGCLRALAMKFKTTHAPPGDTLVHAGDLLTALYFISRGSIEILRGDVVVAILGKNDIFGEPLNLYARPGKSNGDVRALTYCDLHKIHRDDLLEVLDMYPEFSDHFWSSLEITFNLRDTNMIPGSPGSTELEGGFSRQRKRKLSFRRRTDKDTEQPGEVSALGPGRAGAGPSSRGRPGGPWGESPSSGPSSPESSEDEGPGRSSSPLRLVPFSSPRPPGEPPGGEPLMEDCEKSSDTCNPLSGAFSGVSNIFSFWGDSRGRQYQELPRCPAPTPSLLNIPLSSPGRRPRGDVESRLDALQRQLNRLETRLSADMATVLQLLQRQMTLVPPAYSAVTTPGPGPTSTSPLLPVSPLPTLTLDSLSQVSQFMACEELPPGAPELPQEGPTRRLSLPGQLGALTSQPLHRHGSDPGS
Chain of Estrogen receptor (Homo sapiens) (P03372 whole entry, looked up, the tested form may be a part): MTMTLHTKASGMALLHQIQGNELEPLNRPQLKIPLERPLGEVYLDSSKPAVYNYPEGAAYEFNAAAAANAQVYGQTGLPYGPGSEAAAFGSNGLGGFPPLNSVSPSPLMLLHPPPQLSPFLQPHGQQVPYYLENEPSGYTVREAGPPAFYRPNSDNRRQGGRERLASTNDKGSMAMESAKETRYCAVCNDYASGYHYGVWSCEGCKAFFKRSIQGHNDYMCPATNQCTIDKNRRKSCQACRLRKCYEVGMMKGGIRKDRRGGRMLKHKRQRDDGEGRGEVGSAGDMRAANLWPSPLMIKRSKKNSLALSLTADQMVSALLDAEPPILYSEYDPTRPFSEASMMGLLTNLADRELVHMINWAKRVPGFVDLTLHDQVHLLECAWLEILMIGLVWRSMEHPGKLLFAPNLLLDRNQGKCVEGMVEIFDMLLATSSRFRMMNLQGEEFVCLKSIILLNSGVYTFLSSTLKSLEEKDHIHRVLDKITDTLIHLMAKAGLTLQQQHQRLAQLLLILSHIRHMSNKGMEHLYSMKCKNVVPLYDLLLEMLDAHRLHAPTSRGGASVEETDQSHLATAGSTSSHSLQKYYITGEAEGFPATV

In general, AC50 refers to the concentration giving half of the maximal activity seen. For `CSc1nc(NC(C)C)nc(NC(C)C)n1`, the AC50 in assay [1] was 6.4 µM (active). The compound was called inactive in assay [2], in assay [3] and in [4].
As to `CCOP(=S)(OCC)Oc1cc(C)nc(C(C)C)n1`, the half-maximal activity concentration (AC50) in assay [5] was 1.3 µM (active). Besides, the call with NCBI gene 100848466 was inactive.
Regarding `CCC(CC)Nc1c([N+](=O)[O-])cc(C)c(C)c1[N+](=O)[O-]`, the call in [5] was inactive. Further, in the assay with NCBI gene 100848466, the AC50 is 40.1 µM (active).
Take `CCOP(=S)(Oc1cnc(C(C)(C)C)nc1)OC(C)C` (stereo not given): the compound was classed as inactive in [5].
As to `CC(C)N(C(=O)SCC(Cl)=C(Cl)Cl)C(C)C`, the AC50 was 45.6 µM (active) in [5] and 36.8 µM (active) with NCBI gene 100848466.
The corresponding values for `CCOP(=S)(OCC)Oc1ccc2c(C)c(Cl)c(=O)oc2c1` are 0.541 µM (active) and 1.01 µM (active).
Take `COc1ccc(C(=CC(=O)N2CCOCC2)c2ccc(Cl)cc2)cc1OC`: the AC50 in assay [6] is 1.79 µM (active); in assay [9] it was 17.3 µM (active). Besides, the result in assay [5], in [7], in assay [8], in assay [10], in assay [11] and in assay [12] was inactive.
For `CCC(=O)Nc1ccc(Cl)c(Cl)c1`, the AC50 in [6] was 8.41 µM (active); in assay [5], 9.5 µM (active); in assay [9], 12.4 µM (active). For the same compound, the compound was called inactive in assay [11] and in [12].
With `CCC(=NOC/C=C/Cl)C1=C(O)CC(C2CCOCC2)CC1=O` (stereo not given), in assay [5], the compound was classed as inactive.
On to `COP(=O)(NC(C)=O)SC` (stereo not given), for which the outcome in assay [13] was inactive.
With `CCCOCC(=Nc1ccc(Cl)cc1C(F)(F)F)n1ccnc1`, the outcome (in [1]; in assay [7]; in the assay with NCBI gene 100848466) was inactive. Also, the AC50 in [5] was 0.807 µM (active); in assay [9], 5.96 µM (active).
For the compound `CCCCN(CC)c1c([N+](=O)[O-])cc(C(F)(F)F)cc1[N+](=O)[O-]`, the result in assay [5] was inactive.
With `CCOC(=O)CC(SP(=O)(OC)OC)C(=O)OCC` (stereo not given), the AC50 in [5] was 19.7 µM (active). For the same compound, the result with NCBI gene 100848466 was inactive.
Regarding `CCCSP(=O)(OCC)Oc1ccc(Br)cc1Cl` (stereo not given), the figures for the concentration at half-maximal activity (AC50) (in [5]; in the assay on NCBI gene 100848466) were 0.28 µM (active) and 20.1 µM (active), respectively.
For `CCOP(=S)(OCC)Oc1ccc([N+](=O)[O-])cc1`, in that order: 3.61 µM (active) and 2.23 µM (active).
